Laboratory results reported in PubChem BioAssay (EPA / NIEHS).
The source made the active and inactive calls. The calls were made as follows: active = hit-call score of the fitted dose curve at least 0.9, where 1 is the maximum; inactive = score below 0.9.

Key:
[1] = read-out: Interleukin-6 (IL6), IL6 (gene 3569); assay: BSK_CASM3C_IL6: BioMAP Diversity Plus: CASM3C Assay for Interleukin-6 (IL6) Biomarker Activity for (AID 2283040); settings: primary human coronary artery smooth muscle cells; actives raise or lower the signal
[2] = read-out: Tissue plasminogen activator (tPA), PLAT (gene 5327); assay: BSK_BE3C_tPA: BioMAP Diversity Plus: BE3C Assay for Tissue plasminogen activator (tPA) Biomarker Activity (AID 2283041); settings: primary human bronchial epithelial cells; actives raise or lower the signal;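 also: tPA level quantified by ELISA one day after compound addition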
Method in brief: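 Primary human bronchial epithelial cells in the BE3C system, exposed to compound for 24 h. tPA was quantified by ELISA; DMSO served as baseline, with gain or loss of signal fitted. Cytotoxicity checked in parallel cultures by SRB total-protein staining.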

[3] = read-out: Interleukin-8 (IL8), CXCL8 (gene 3576); assay: BSK_CASM3C_IL8: BioMAP Diversity Plus: CASM3C Assay for Interleukin-8 (IL8) Biomarker Activity (AID 2283042); settings: primary human coronary artery smooth muscle cells; actives raise or lower the signal;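 also: IL-8 protein level quantified by ELISA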
[4] = read-out: Human Leukocyte Antigen - DR isotype (HLADR), HLA-DRA (gene 3122); assay: BSK_CASM3C_HLADR: BioMAP Diversity Plus: CASM3C Assay for Human Leukocyte Antigen - DR isotype (HLADR) Biomarker Activity (AID 2283043); settings: primary human coronary artery smooth muscle cells; actives raise or lower the signal;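 also: cell-surface HLA-DR protein level quantified by ELISA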
[5] = read-out: Macrophage colony-stimulating factor (MCSF), CSF1 (gene 1435); assay: BSK_CASM3C_MCSF: BioMAP Diversity Plus: CASM3C Assay for Macrophage colony-stimulating factor (MCSF) Biomarker Activity (AID 2283044); settings: primary human coronary artery smooth muscle cells; actives raise or lower the signal;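 also: M-CSF protein amount quantified by ELISA after 24 h exposure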
[6] = read-out: Low-density lipoprotein receptor (LDLR), LDLR (gene 3949); assay: BSK_CASM3C_LDLR: BioMAP Diversity Plus: CASM3C Assay for Low-density lipoprotein receptor (LDLR) Biomarker Activity (AID 2283045); settings: primary human coronary artery smooth muscle cells; actives raise or lower the signal;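 also: LDLR protein level on the cell surface quantified by ELISA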
[7] = read-out: Monocyte Chemoattractant Protein-1 (MCP1), CCL2 (gene 6347); assay: BSK_CASM3C_MCP1: BioMAP Diversity Plus: CASM3C Assay for Monocyte Chemoattractant Protein-1 (MCP1) Biomarker Activity (AID 2283046); settings: primary human coronary artery smooth muscle cells; actives raise or lower the signal;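 also: MCP-1 level quantified by ELISA 24 h after dosing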
[8] = BSK_CASM3C_Proliferation: Cell Proliferation Assessment in the BioMAP Diversity Plus: CASM3C Assay (AID 2283047); settings: primary human coronary artery smooth muscle cells;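 also: sulforhodamine B total protein stain as relative cell number at 560 nm; sub-confluent cells exposed 48 h before staining; fitted both ways against DMSO so gain or loss of cell number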
[9] = read-out: Monokine induced gamma interferon (MIG), CXCL9 (gene 4283); assay: BSK_CASM3C_MIG: BioMAP Diversity Plus: CASM3C Assay for Monokine induced gamma interferon (MIG) Biomarker Activity (AID 2283048); settings: primary human coronary artery smooth muscle cells; actives raise or lower the signal;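 also: MIG protein level measured by ELISA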
[10] = read-out: serum amyloid A (SAA), SAA1 (gene 6288); assay: BSK_CASM3C_SAA: BioMAP Diversity Plus: CASM3C Assay for serum amyloid A (SAA) Biomarker Activity (AID 2283049); settings: primary human coronary artery smooth muscle cells; actives raise or lower the signal;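 also: SAA protein level quantified by ELISA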
[11] = read-out: Thrombomodulin, THBD (gene 7056); assay: BSK_CASM3C_Thrombomodulin: BioMAP Diversity Plus: CASM3C Assay for Thrombomodulin Biomarker Activity (AID 2283051); settings: primary human coronary artery smooth muscle cells; actives raise or lower the signal;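 also: thrombomodulin protein level measured by ELISA 24 h after dosing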
[12] = read-out: Tissue Factor, F3 (gene 2152); assay: BSK_CASM3C_TissueFactor: BioMAP Diversity Plus: CASM3C Assay for Tissue Factor Biomarker Activity (AID 2283052); settings: primary human coronary artery smooth muscle cells; actives raise or lower the signal;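 also: cell surface tissue factor protein level read by ELISA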
[13] = read-out: Interferon-gamma inducible Protein 10 (IP10), CXCL10 (gene 3627); assay: BSK_hDFCGF_IP10: BioMAP Diversity Plus: hDFCGF Assay for Interferon-gamma inducible Protein 10 (IP10) Biomarker Activity (AID 2283053); settings: primary human foreskin fibroblasts; actives raise or lower the signal
Method in brief: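 Primary human foreskin fibroblasts exposed to chemicals for 24 h. IP-10 measured by ELISA; changes fitted bidirectionally against DMSO baseline.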

[14] = read-out: Urokinase-type plasminogen activator receptor (uPAR), PLAUR (gene 5329); assay: BSK_CASM3C_uPAR: BioMAP Diversity Plus: CASM3C Assay for Urokinase-type plasminogen activator receptor (uPAR) Biomarker Activity (AID 2283054); settings: primary human coronary artery smooth muscle cells; actives raise or lower the signal;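 also: cell-surface uPAR protein level quantified by ELISA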
[15] = read-out: Vascular cell adhesion molecule 1 (VCAM1), VCAM1 (gene 7412); assay: BSK_CASM3C_VCAM1: BioMAP Diversity Plus: CASM3C Assay for Vascular cell adhesion molecule 1 (VCAM1) Biomarker Activity (AID 2283055); settings: primary human coronary artery smooth muscle cells; actives raise or lower the signal;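 also: VCAM-1 protein level quantified by ELISA on the cells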
[16] = read-out: Collagen III, COL3A1 (gene 1281); assay: BSK_hDFCGF_CollagenIII: BioMAP Diversity Plus: hDFCGF Assay for Collagen III Biomarker Activity (AID 2283056); settings: primary human foreskin fibroblasts; actives raise or lower the signal
Method in brief: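 ELISA readout of Collagen III in human dermal (foreskin) fibroblasts, taken 24 h post-treatment. Gain or loss relative to DMSO vehicle fitted in both directions.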

[17] = read-out: Epidermal growth factor receptor (EGFR), EGFR (gene 1956); assay: BSK_hDFCGF_EGFR: BioMAP Diversity Plus: hDFCGF Assay for Epidermal growth factor receptor (EGFR) Biomarker Activity (AID 2283057); settings: primary human foreskin fibroblasts; actives raise or lower the signal
Method in brief: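 Primary human foreskin fibroblasts (hDFCGF system), sampled 24 h after dosing; EGFR quantified by ELISA. Bidirectional fit relative to DMSO baseline; SRB total-protein staining in parallel cultures for cytotoxicity.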

[18] = BSK_hDFCGF_Proliferation: Cell Proliferation Assessment in the BioMAP Diversity Plus: hDFCGF Assay (AID 2283059); settings: primary human foreskin fibroblasts;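 also: curves fitted for both rise and fall of signal versus DMSO baseline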
Method in brief: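 This proliferation readout used SRB total-protein staining of human foreskin fibroblasts […], normalized to DMSO with bidirectional curve fitting.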

[19] = BSK_CASM3C_SRB: Viability Assessment in the BioMAP Diversity Plus: CASM3C Assay (AID 2283050); settings: primary human coronary artery smooth muscle cells

Q: Which results are given for C[C@]12C=CC(=O)C=C1CC[C@@H]1[C@@H]2C(=O)C[C@@]2(C)[C@H]1CC[C@]2(O)C(=O)CO?
A: AC50 [1]: 704 nM (active); outcome [2]: inactive; AC50 [3]: 184 nM (active); outcome [4]: inactive; AC50 [5]: 243 nM (active); outcome [6]: inactive; AC50 [7]: 242 nM (active); outcome [8]: inactive; outcome [9]: inactive; AC50 [10]: 699 nM (active); outcome [11]: inactive; outcome [12]: inactive; outcome [13]: inactive; AC50 [14]: 239 nM (active); outcome [15]: inactive; outcome [16]: inactive; outcome [17]: inactive; outcome [18]: inactive

Q: With Nc1ccc(S(=O)(=O)c2ccc(N)cc2)cc1 as the compound, how does the outcome [1] read?
A: inactive

Q: And the outcome [2]?
A: inactive

Q: What about the outcome [3] of the same compound?
A: inactive

Q: And the outcome [4]?
A: inactive

Q: And the outcome [5]?
A: inactive

Q: And the outcome [6]?
A: inactive

Q: What about the outcome [7] of the same compound?
A: inactive

Q: And the outcome [8]?
A: inactive

Q: And the outcome [9]?
A: inactive

Q: And the outcome [10]?
A: inactive

Q: And the outcome [19]?
A: inactive

Q: What about the outcome [11] of the same compound?
A: inactive

Q: And the outcome [12]?
A: inactive

Q: And the outcome [13]?
A: inactive

Q: What about the outcome [14] of the same compound?
A: inactive

Q: What about the outcome [15] of the same compound?
A: inactive

Q: And the outcome [16]?
A: inactive

Q: And the outcome [17]?
A: inactive

Q: And the outcome [18]?
A: inactive

Q: What does the source list for Oc1ccc2ccccc2c1N=Nc1ccccc1?
A: outcome [1]: inactive; outcome [2]: inactive; outcome [3]: inactive; outcome [4]: inactive; outcome [5]: inactive; outcome [6]: inactive; outcome [7]: inactive; outcome [8]: inactive; outcome [9]: inactive; outcome [10]: inactive; outcome [19]: inactive; AC50 [11]: 1360 nM (active); outcome [12]: inactive; outcome [13]: inactive; outcome [14]: inactive; outcome [15]: inactive; outcome [16]: inactive; outcome [17]: inactive; AC50 [18]: 5030 nM (active)

Q: With CCCCCCCCCCCCCCCCCC(=O)O as the compound, how does the outcome [1] read?
A: inactive

Q: What about the outcome [2] of the same compound?
A: inactive

Q: What about the outcome [3] of the same compound?
A: inactive

Q: And the outcome [4]?
A: inactive

Q: What about the outcome [5] of the same compound?
A: inactive

Q: What about the outcome [6] of the same compound?
A: inactive

Q: What about the outcome [7] of the same compound?
A: inactive

Q: What about the AC50 [8] of the same compound?
A: 8810 nM (active)

Q: And the outcome [9]?
A: inactive

Q: What about the outcome [10] of the same compound?
A: inactive

Q: And the outcome [11]?
A: inactive

Q: And the outcome [12]?
A: inactive

Q: And the outcome [13]?
A: inactive

Q: What about the outcome [14] of the same compound?
A: inactive

Q: And the outcome [15]?
A: inactive

Q: What about the outcome [16] of the same compound?
A: inactive

Q: And the outcome [17]?
A: inactive

Q: And the outcome [18]?
A: inactive

Q: Which results are given for CC(=O)Oc1ccccc1C(=O)O?
A: outcome [1]: inactive; outcome [2]: inactive; outcome [3]: inactive; outcome [4]: inactive; outcome [5]: inactive; outcome [6]: inactive; outcome [7]: inactive; outcome [8]: inactive; outcome [9]: inactive; outcome [10]: inactive; outcome [19]: inactive; outcome [11]: inactive; outcome [12]: inactive; outcome [13]: inactive; outcome [14]: inactive; outcome [15]: inactive; outcome [16]: inactive; outcome [17]: inactive; outcome [18]: inactive

Q: Which results are given for COC(=O)c1ccc(O)cc1?
A: outcome [2]: inactive; outcome [3]: inactive; outcome [4]: inactive; outcome [5]: inactive; outcome [6]: inactive; outcome [7]: inactive; outcome [8]: inactive; outcome [9]: inactive; outcome [10]: inactive; outcome [19]: inactive; outcome [11]: inactive; outcome [12]: inactive; outcome [13]: inactive; outcome [14]: inactive; outcome [15]: inactive; outcome [16]: inactive; outcome [17]: inactive; outcome [18]: inactive

Q: Which outcome [1] does the source give for O=C(N[C@@H](Cc1ccccc1)[C@@H](O)C(=O)N1C[C@@H](O)[C@@H](O)C1)c1cc2cc(Cl)ccc2[nH]1 here?
A: inactive

Q: And the outcome [2]?
A: inactive

Q: What about the outcome [3] of the same compound?
A: inactive

Q: And the outcome [4]?
A: inactive

Q: What about the outcome [5] of the same compound?
A: inactive

Q: What about the outcome [6] of the same compound?
A: inactive

Q: What about the outcome [7] of the same compound?
A: inactive

Q: What about the outcome [8] of the same compound?
A: inactive

Q: What about the outcome [9] of the same compound?
A: inactive

Q: What about the outcome [10] of the same compound?
A: inactive

Q: What about the outcome [19] of the same compound?
A: inactive

Q: And the outcome [11]?
A: inactive

Q: What about the outcome [12] of the same compound?
A: inactive

Q: And the outcome [13]?
A: inactive

Q: What about the outcome [14] of the same compound?
A: inactive

Q: What about the outcome [15] of the same compound?
A: inactive

Q: And the outcome [16]?
A: inactive

Q: And the outcome [17]?
A: inactive

Q: What about the outcome [18] of the same compound?
A: inactive

Q: Which results are given for O=C(O)CCCCC(=O)O?
A: outcome [1]: inactive; outcome [2]: inactive; outcome [3]: inactive; outcome [4]: inactive; outcome [5]: inactive; outcome [6]: inactive; outcome [7]: inactive; outcome [8]: inactive; outcome [9]: inactive; outcome [10]: inactive; outcome [19]: inactive; outcome [11]: inactive; outcome [12]: inactive; outcome [13]: inactive; outcome [14]: inactive; outcome [15]: inactive; outcome [16]: inactive; outcome [17]: inactive; outcome [18]: inactive

Q: For CCCCCCCCCCO, which outcome [1] is on record?
A: inactive

Q: What about the outcome [2] of the same compound?
A: inactive

Q: What about the outcome [3] of the same compound?
A: inactive

Q: And the outcome [4]?
A: inactive

Q: And the outcome [5]?
A: inactive

Q: What about the outcome [6] of the same compound?
A: inactive

Q: And the outcome [7]?
A: inactive

Q: And the outcome [8]?
A: inactive

Q: What about the outcome [9] of the same compound?
A: inactive

Q: And the outcome [10]?
A: inactive

Q: And the outcome [19]?
A: inactive

Q: And the outcome [11]?
A: inactive

Q: And the outcome [12]?
A: inactive

Q: And the outcome [13]?
A: inactive

Q: And the outcome [14]?
A: inactive

Q: What about the outcome [15] of the same compound?
A: inactive

Q: And the outcome [16]?
A: inactive

Q: What about the outcome [17] of the same compound?
A: inactive

Q: What about the outcome [18] of the same compound?
A: inactive
